Compound activity deposited in PubChem by several laboratories.
Neddyl block: inhibitors of human cullin neddylation. inhibition, % at 25 µM. hit rate 0.58% among 360,000. TR-FRET cullin neddylation, biochemical; in the data active = inhibition above about 36%
Target sequence (P61081 whole entry, looked up): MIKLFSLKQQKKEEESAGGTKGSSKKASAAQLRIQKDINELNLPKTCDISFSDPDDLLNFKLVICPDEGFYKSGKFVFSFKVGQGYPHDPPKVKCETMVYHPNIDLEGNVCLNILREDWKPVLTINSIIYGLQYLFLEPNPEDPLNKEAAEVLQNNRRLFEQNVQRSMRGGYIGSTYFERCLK
Target sequence (Q13564 whole entry, looked up): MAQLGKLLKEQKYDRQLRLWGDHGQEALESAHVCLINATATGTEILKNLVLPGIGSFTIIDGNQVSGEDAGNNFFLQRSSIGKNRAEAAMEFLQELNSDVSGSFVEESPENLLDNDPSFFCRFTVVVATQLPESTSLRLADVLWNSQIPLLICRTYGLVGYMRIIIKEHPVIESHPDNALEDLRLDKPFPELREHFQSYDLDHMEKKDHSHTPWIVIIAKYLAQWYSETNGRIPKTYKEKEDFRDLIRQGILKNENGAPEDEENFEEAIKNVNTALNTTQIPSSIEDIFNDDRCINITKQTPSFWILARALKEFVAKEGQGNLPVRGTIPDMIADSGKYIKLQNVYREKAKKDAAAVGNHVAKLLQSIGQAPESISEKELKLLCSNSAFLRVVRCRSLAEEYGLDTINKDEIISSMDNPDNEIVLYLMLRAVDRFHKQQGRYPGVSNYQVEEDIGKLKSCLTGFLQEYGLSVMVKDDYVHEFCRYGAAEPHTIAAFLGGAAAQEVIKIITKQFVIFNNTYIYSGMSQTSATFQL
Rpn11 inh: Rpn11 (human) deubiquitinase inhibition; human 26S proteasome, Ub4-pepOG fluorescence polarization; 20S core pre-blocked with epoxomicin; calls only at 20 µM; hit rate 0.59% among 360,000;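 active = inhibition at 20 µM, scaled to each plate's controls, above about 33%, limit read from the data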
PKA-R2B act: activators of human PKA-R2B complex; hit rate 0.079% among 340,000; PKA-R2B holoenzyme dissociation, Cy5-IP20 fluorescence polarization; R2B truncated from residue 108, S112A mutant; 0% DMSO only, 100% 113 µM cGMP; activation, % at 11.4 µM;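 active = activation above a cutoff set at the mean over all compounds plus 3 SD, cut at about 18% in these data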;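 also: higher means more holoenzyme dissociation and a rise in polarization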
PKA-R1A act: activates the PKA-R1A holoenzyme complex | P00514+P68181 | activation, % at 11.4 µM | PKA-R1A dissociation, Cy5-IP20 fluorescence polarization; scaled: DMSO 0%, 113 µM cGMP 100% | AID 504707 | hit rate 0.083% among 340,000;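 active = percent activation above the mean of all tested compounds plus 3 SD, cut at about 19% in these data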;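 also: higher means more PKAc released from R1A so a rise in polarization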
Neddyl conf: confirmation of human cullin neddylation inhibitors; TR-FRET cullin neddylation biochemical assay; calls only at 25 µM; hit rate 13% among 1,800; shares compounds with Neddyl block; in the data active = inhibition above about 40%;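 also: neddylation substrate is the cullin 1 ring ligase complex with SKP2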
Starred values were filed as active, the others as inactive; i = inactive; nt = no result shown; + = active, no number. An excerpt weighted towards active compounds, which were near 1.3% of everything screened.

SMILES	Neddyl block	Rpn11 inh	PKA-R2B act	PKA-R1A act	Neddyl conf
CN1CCc2c(sc3nc(NN)n(Cc4ccccc4)c(=O)c23)C1	2	i	7	-8	nt
COCCN(C(=O)COC(=O)c1cc2ccccc2cc1OC)c1c(N)n(Cc2ccccc2)c(=O)[nH]c1=O	52*	i	-8	-4	+
O=C(Nc1nc(-c2ccccn2)cs1)c1cc2ccccc2o1	36	i	2	-20	nt
CC(=O)Nc1nc(CC(C)C)cc(-c2ccco2)c1C#N	45*	i	-16	-14	i
Cn1c(=O)[nH]c(=O)c2c1nc(N1CCCCC1)n2C/C=N/NC(=O)c1cc(Br)ccc1O	46*	i	-6	-4	nt
CC(C)(C#N)NC(=O)C1CCCN1S(=O)(=O)c1ccc2ccccc2c1 (stereo not drawn)	-2	i	-4	-6	nt
Cc1ccc(S(=O)(=O)NCCc2nnc(SCc3cccnc3)n2C)cc1	3	i	-4	4	nt
COc1ccc(N2CCN(C(=O)c3cccn4c(=O)c5ccccc5nc34)CC2)cc1	13	i	-2	-3	nt
Cc1ccc(-c2c(C#N)c(N)nc3c2CCCC3)o1	45*	i	2	-6	i
CCOC(=O)C(=CNc1ccc(Oc2cncc(Cl)c2)nc1)C(=O)OCC	-7	i	-10	-16	nt
O=c1[nH]c2cc3c(cc2cc1CN(Cc1ccc2c(c1)OCO2)Cc1nnnn1CC1CCCO1)OCO3 (stereo not drawn)	39*	i	-7	-10	i
C[C@H](CO)N1C[C@H](C)[C@@H](CN(C)Cc2ccncc2)OCc2cnnn2CCCC1=O	3	i	-7	2	nt
CCc1ccc(C2C(C#N)=C(N)Oc3cc(N)ccc32)cc1 (stereo not drawn)	44*	i	-2	7	i
COc1ccc(-c2ccc(-c3nnc(Cc4ccc(OC)c(OC)c4)o3)cc2)cc1	44*	i	1	-8	i
COc1cccc(N2CCN(c3ncnc4c3[nH]c3ccc(F)cc34)CC2C)c1 (stereo not drawn)	39*	i	-9	-5	nt
O=C(O)CCc1ccc(-c2ccc(F)cc2)n1CC(=O)O	18	i	2	5	nt
Cc1noc(C)c1-c1ccc(C(=O)NCc2cccc(Cl)c2)c2occc12	0	i	nt	nt	nt
c1ccc2nc(-c3nc4ccccc4o3)ccc2c1	40*	i	0	-2	nt
COCC(C)NC(=O)c1ccc2nc(-c3ccccc3)c(-c3ccccc3)nc2c1 (stereo not drawn)	41*	i	2	-3	+
COc1ccc(/C=N/NC(=O)c2ccccc2O)cc1Cn1cc(Cl)cn1	48*	i	-3	-3	+
OC(c1ccc(F)cc1)c1ncc(-c2cccc3ccccc23)[nH]1 (stereo not drawn)	40*	i	nt	nt	i
COc1cc(/C=N/NC(=O)c2ccc(CSc3nc4ccccc4[nH]3)cc2)cc(OC)c1OC	49*	i	2	-11	+
CC(C)(C)c1ccc(/C=C2\CCn3c2nc2cc(C(=O)O)ccc2c3=O)cc1	45*	i	-6	-6	+
Cc1ccc(CS(=O)Cc2ccc(C(=O)N3CCN(C4CCCCC4)CC3)o2)cc1 (stereo not drawn)	10	i	10	-4	nt
COc1ccccc1NC(=O)CNc1ccc(F)c(Cl)c1	2	i	-6	-3	nt
SMILES	Neddyl block	Rpn11 inh	PKA-R2B act	PKA-R1A act	Neddyl conf
CCOc1ccc2[nH]c(=O)c(CN(CCO)C(=O)c3ccc(Br)cc3)cc2c1	29	i	1	-8	nt
COc1cccc(/C=C/C(=O)OCC(=O)Nc2nnc(-c3ccccc3)o2)c1	47*	i	-10	-8	i
COc1ccccc1-c1cc2nc(C)c(CCC(=O)NC(C)CCc3ccco3)c(C)n2n1 (stereo not drawn)	51*	i	-1	-1	nt
CCN1C(=O)/C(=C/N(C)c2ccccc2)OC1=S	-36	i	1	4	nt
CC1CCN(C2CCN(S(=O)(=O)c3ccc(C(F)(F)F)cc3)CC2)CC1	-10	i	-3	4	nt
Cc1cccc(N=c2oc3cc(O)ccc3cc2C(N)=O)c1	62*	i	3	-4	nt
Cc1cc2ccccn2c1C(=O)c1ccc([N+](=O)[O-])o1	-128	i	5	-3	nt
CCCSc1nc2cc(C)c(C)cc2n1CC(O)CO (stereo not drawn)	-1	i	1	1	nt
COc1cc(/C=C(\CC(=O)O)c2nc3ccccc3s2)ccc1OCC(=O)Nc1ccccc1F	36*	i	-10	4	i
COc1ccc(/C=N/Nc2nc(-c3cccnc3)nc3ccccc23)c(OC)c1	41*	i	-8	-26	+
COCCCNC(=O)c1cccn2c(=O)c3cc4ccccc4cc3nc12	40*	i	-8	-13	i
COCc1ccc(CN2CCCC(C(=O)Nc3ccc(-c4cscn4)cc3)C2)o1 (stereo not drawn)	8	i	1	-2	nt
CCNc1cc2n(c(=O)n1)CCc1cc(OC)c(OC)cc1-2	nt	i	-8	-13	nt
Cc1cccc(NC(=S)N/N=C/c2cccn2Cc2ccc(F)cc2)c1	51*	i	-2	-14	nt
CC1(C)CC(=O)c2cc(OCC(=O)N3CCN(c4ccccc4F)CC3)ccc2O1	52*	i	2	3	nt
CC(C)c1ccc(/C=C/C2=NNC(=O)CC2)cc1	-12	i	7	-5	nt
COc1cccc(/C=C/C(=O)OCC(=O)Nc2ccc(Cl)c(S(=O)(=O)N(C)C)c2)c1OC	44*	i	2	0	i
CCC(=O)Nc1cc(-c2nn(C)c(=O)c3ccccc23)ccc1N1CCCCC1	38*	i	3	-5	i
Cc1ccc(NC(=O)CCNS(=O)(=O)c2cccc3nsnc23)cc1F	-42	i	-14	0	nt
CC(CCCC(C)(C)O)CC1C2=C(CCCC2=O)OC2=C1C(=O)CCC2 (stereo not drawn)	1	i	1	0	nt
COc1ccc(/C=N/NC(=O)c2[nH]c3ccc(Cl)cc3c2-c2ccccc2)c(C(=O)O)c1OC	42*	i	5	-1	nt
O=C(CCCn1c(=O)[nH]c2ccc(Br)cc2c1=O)NCc1ccc(Cl)cc1	-158	i	-11	-12	nt
C[n+]1c(-c2ccccc2)cc2c(=Cc3ccccc3)c3ccccc3n21	nt	i	8	1	nt
CCc1ccc(C(O)c2ncc(-c3cccc4ccccc34)[nH]2)cc1 (stereo not drawn)	35	i	nt	nt	nt
COc1cccc(/C=N/Nc2ncnc3c2[nH]c2ccc(C)cc23)c1OC	81*	i	-3	1	i
O=C(O)c1ccc(-n2cccc2/C=N\NC(=O)c2cc3cc(Br)ccc3o2)cc1	47*	i	-2	3	nt
COc1cccc(/C=N/Nc2ncc(C)c(=O)[nH]2)c1OC	40*	i	-3	-10	i
CCOC(=O)C(=O)N(Nc1ccc(C)cc1)c1ccc(C)cc1	4	i	-2	-5	nt
